# This is a sample that favours compounds with a hit; in the whole collection about 18% have one here.
# DT40 TDP1 CPT – qHTS for Inhibitors of human tyrosyl-DNA phosphodiesterase 1 (TDP1): qHTS in cells in presence of CPT; chicken DT40 Tdp1-/-;hTDP1 cells + 20 nM CPT, ATP luminescence, 48 h; Potency, µM (top dose mostly 46.2 µM), hits mostly inhibitors; hit rate 12% among 420,000; AID 686979, 2013; also: nearly all actives have a fitted effect of over 55% in size
#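 Cell growth measured by CellTiter-Glo luminescence after a minimum 48 h, 37 C compound exposure with 20 nM CPT in Tdp1-knockout DT40 cells stably expressing hTDP1, seeded 400/well; qHTS titration format.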
# TDP1 cell noCPT – qHTS for Inhibitors of human tyrosyl-DNA phosphodiesterase 1 (TDP1): qHTS in cells in absence of CPT; hit rate 15% among 420,000; DT40 Tdp1-/- hTDP1 cells, no CPT, ATP luminescence, 48 h; Potency, µM (top dose mostly 46.2 µM), usual class: inhibitors; also: nearly all actives have a fitted effect of over 55% in size
#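 Compound effects on proliferation are scored in DT40 Tdp1-/-;hTDP1 cells in the absence of CPT. ATP levels (CellTiter-Glo luminescence) are recorded after a ≥48 hr, 37 °C incubation.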
# TDP1 block – qHTS Assay for Inhibitors of Tyrosyl-DNA Phosphodiesterase (TDP1). Tyrosyl-DNA phosphodiesterase 1 (Homo sapiens), Q9NUW8. recombinant TDP1, AlphaScreen DNA substrate cleavage. Potency, µM (series often up to 130 µM), actives largely listed as inhibitors. hit rate 0.28% among 350,000; also: nearly all actives have a fitted effect of over 40% in size
# Target sequence (Q9NUW8 whole entry, looked up): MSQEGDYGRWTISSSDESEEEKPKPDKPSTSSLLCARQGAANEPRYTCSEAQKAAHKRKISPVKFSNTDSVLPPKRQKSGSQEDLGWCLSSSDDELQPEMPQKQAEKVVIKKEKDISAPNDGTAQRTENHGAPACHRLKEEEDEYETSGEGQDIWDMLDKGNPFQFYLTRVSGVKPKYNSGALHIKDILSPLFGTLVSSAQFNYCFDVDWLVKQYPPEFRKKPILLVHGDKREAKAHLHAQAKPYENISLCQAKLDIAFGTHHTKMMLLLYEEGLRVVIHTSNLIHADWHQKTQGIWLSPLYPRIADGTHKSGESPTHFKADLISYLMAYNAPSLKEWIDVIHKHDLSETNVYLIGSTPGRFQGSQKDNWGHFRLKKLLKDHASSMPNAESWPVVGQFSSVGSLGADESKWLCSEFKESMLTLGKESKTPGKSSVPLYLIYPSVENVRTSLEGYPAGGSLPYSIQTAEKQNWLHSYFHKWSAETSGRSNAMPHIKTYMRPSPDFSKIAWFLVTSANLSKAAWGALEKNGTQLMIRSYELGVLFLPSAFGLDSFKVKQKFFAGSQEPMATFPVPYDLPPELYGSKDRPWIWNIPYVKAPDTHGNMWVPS
#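 Signal: AlphaScreen proximity between streptavidin donor and anti-FITC acceptor beads on intact substrate. Reaction: Tdp1 1 nM, substrate 15 nM final, 5 min RT after 15 min compound preincubation.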
# Six1-Eya2 blk – qHTS Assay for Inhibitors of the Six1/Eya2 Interaction. AlphaScreen GST-Six1/His-Eya2 binding, biochemical; active compounds read low. hit rate 0.56% among 360,000. AID 651725, 2012. activity change, % (test concentration not listed); in the data active = activity change below about -65%; inconclusive = mostly about -30% to -63%
#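 Homogeneous AlphaScreen proximity assay pairing GST-Six1 with His-tagged Eya2 (added as 5X mix: 250 nM and 500 nM) in 50 mM Tris pH 8.0, 300 mM NaCl, 1 mM TCEP. Glutathione donor and nickel acceptor beads; 1 h, 37 °C, dark.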
# IL-1B inflam inh – qHTS for Inhibitors of Inflammasome Signaling: IL-1-beta AlphaLISA Primary Screen. THP-1 LPS/ATP IL-1B secretion, AlphaLISA, 16 h; active compounds read low. hit rate 4.7% among 360,000. activity change, % at 57.5 µM. AID 743279, 2014; in the data active = activity change below about -50%; inconclusive = mostly about -30% to -49%
#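 THP-1 cells pretreated 1 hr with compounds (up to 57.5 uM final), then stimulated with LPS (250 ng/mL final) plus ATP (1.25 mM final); secreted IL-1B measured by AlphaLISA after 16 hr, decreased signal indicating inhibition.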
# CtBP-E1A blk – qHTS Assay for Inhibitors of the CtBP/E1A Interaction. CtBP / adenovirus E1A interaction (AlphaScreen). hit rate 0.49% among 340,000. AlphaScreen GST-E1A/His-CtBP binding, 1536-well; active compounds read low. AID 651724, 2012. activity change, % (concentration not given with the values); in the data active = activity change below about -65%; inconclusive = mostly about -30% to -63%
#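 Homogeneous bead-based format: GST-tagged E1A captured on glutathione donor beads, His-tagged CtBP on nickel acceptor beads; compounds precede bead addition by 2 h at 37 °C.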
# Numbers stand for hits; 0 = inactive; ? = inconclusive; - = not tested or not shown; ! = not confirmed by another sample. Unless noted, calls follow the shape of the dose curve; as a rule, active = well fitted curve in the direction sought with a large enough effect; inconclusive = small, poorly fitted or top-dose-only effect, or another doubt; inactive = no such curve, though single readings can be large; an effect the other way counts as inactive or inconclusive.
SMILES,DT40 TDP1 CPT,TDP1 cell noCPT,TDP1 block,Six1-Eya2 blk,IL-1B inflam inh,CtBP-E1A blk
CCC(C)(C)C,-,-,0,-,-,-
Cc1ccc(-c2noc(C3CCCN(C(=O)c4cccc([N+](=O)[O-])c4)C3)n2)o1 (configuration not stated),?,0,-,0,0,0
CCn1c(=O)c2c(n3cnnc13)-c1ccccc1CC21CCCCC1,13µM,?,0,0,0,0
COc1ccc(OC)c(CNC(=O)CCCn2nc(C)c3c(C)n(-c4ccc(C)cc4)nc3c2=O)c1,23µM,21µM,0,-,-,-
CCCSc1nc2c(cnn2-c2ccc(C)c(C)c2)c(=O)[nH]1,0,0,0,0,0,0
CCCNc1c(NS(=O)(=O)c2ccc(C3CCCCC3)cc2)c(=O)oc2ccccc12,?,0,0,0,?,0
O=C(c1cnsn1)N1CCC(CO)(Cc2cccc(F)c2)CC1,0,0,0,0,0,0
Cc1ccc(C(=O)N/C(=C\c2ccco2)C(=O)NCCCn2ccnc2)cc1C,0,0,0,-80.6,0,0
COc1ccc(NC(=O)c2cccc(-c3ccc(O)cc3)c2)cn1,14.6µM,20.6µM,0,0,-74.4,0
O=C(CSc1cn(CC(=O)N2CCCC2)c2ccccc12)Nc1ccc(Cl)cc1,?,?,0,-,-,-
COc1ccc(-c2nc3ccccc3n3c(-c4ccc(OC)cc4)c4c(=O)n(C)c(=O)n(C)c4c23)cc1,?,?,0,-,-,-
COc1cc(NC(=O)c2ccc(COc3ccccc3Br)o2)cc(OC)c1OC,?,23.1µM,0,0,0,0
CC(=O)/C(C#N)=C1\NC(=O)C(Cc2cc(Cl)ccc2Cl)S1 (configuration not stated),?,3.3µM,-,0,0,-
O=S(=O)(NCc1ccc(F)cc1)c1ccc(-c2cnc(C3CC3)o2)cc1,18µM,10µM!,0,0,0,0
COc1ccc(NC(=O)CSc2nc3nc(C)cc(C)n3n2)cc1OC,0,0,0,-,-,-
NS(=O)(=O)c1ccc(Nc2c([N+](=O)[O-])cncc2[N+](=O)[O-])cc1,?,?,-,0,0,0
Cc1ccc(NC(=S)NNC(=S)NCc2ccccc2)cc1,0,0,0,0,0,0
Cc1ccc(Nc2cc(C)nc(N3CCOCC3)n2)cc1,0,?,0,0,0,0
COc1ccc(C(CNS(=O)(=O)c2ccc(NC(C)=O)c(OC)c2)N2CCCC2)cc1 (configuration not stated),0,0,0,0,0,0
COc1cccc(-n2c(SCc3cccc(C)c3)nc3c([nH]c4ccccc43)c2=O)c1,?,?,0,-,-,-
Cc1cc(C)nc(/N=C2\NC(=O)CC(C(=O)O)N2c2ccc(Cl)cc2)n1 (configuration not stated),0,0,0,0,0,0
C=CCOc1ccccc1OC[C@H](O)CNC(C)C,-,-,0,-,-,-
CC(=O)c1c(C)[nH]c(C(=O)N2CCN(S(=O)(=O)c3ccc(C)cc3C)CC2)c1C,?,18µM,0,0,0,-
CC1CN(S(=O)(=O)c2cccc(C(=O)OCCOc3ccccc3)c2)CC(C)O1 (configuration not stated),20.6µM,?,0,0,0,0
COc1ccc(C(=O)/C=C/C(=O)N(CC(=O)NC2CCCCC2)Cc2ccc(F)cc2)c(O)c1,5.2µM,4.6µM,0,0,-98,0
SMILES,DT40 TDP1 CPT,TDP1 cell noCPT,TDP1 block,Six1-Eya2 blk,IL-1B inflam inh,CtBP-E1A blk
Cc1ccc(NC(=O)COC(=O)/C=C/c2ccco2)cc1S(=O)(=O)N(C)C,0,0,0,0,0,0
Cc1ccc(Cl)cc1N1CCN(S(=O)(=O)c2ccc(-c3cnc(C4CC4)o3)cc2)CC1,?,13µM,0,-,-,-
COc1ccc(C(=O)OCC(=O)NC(C)CCc2ccccc2)cc1 (configuration not stated),0,0,-,0,0,0
Oc1ccc(C(c2nnnn2C2CCCC2)N2CCc3ccccc3C2)cc1 (configuration not stated),?,20.6µM,0,0,0,0
COc1ccc(OC)c(/C=C2\SC(N3CCCC(C)C3)=NC2=O)c1 (configuration not stated),16µM,21µM,-,0,-59,0
C[C@H]1CN([C@@H](C)CO)C(=O)c2cc(Br)cnc2O[C@@H]1CN(C)C(=O)NC1CCCCC1,0,0,-,0,0,0
COC(=O)c1ccc(Oc2nc(NC(C)C)nc(NC(C)C)n2)cc1,0,0,0,0,0,0
CN(C(=O)c1cccc(NC(=O)Cc2ccc(NC(=O)C3CCCN(C(=O)CCc4ccccc4)C3)cc2)c1)C1CCCCC1 (configuration not stated),?,16.4µM,-,0,0,0
COc1ccc2cc3cc(C(=O)NCc4ccco4)oc3nc2c1,?,?,50.1µM,0,0,0
Cc1ccc(Cl)cc1N1CCN(c2ncnc3onc(C)c23)CC1,6.5µM,5.8µM,0,-,-,-
O=C(NC(=S)NCc1ccc(Cl)cc1)c1ccco1,?,?,0,0,-100.9,0
CN(Cc1ccccc1)C(=O)c1ccc(NC(=O)Cc2ccc(NC(=O)C3CCN(C(=O)CCc4ccccc4)CC3)cc2)cc1,26µM,10µM,-,0,0,0
CN1CCN(c2ccc(-c3cc(NC=O)c4ncc(-c5ccccc5)n4c3)cc2)CC1,21µM,16µM,-,?,0,?
O=C(NNc1nc2c(F)cccc2s1)c1ccc(F)cc1,?,?,0,0,0,0
CC(=O)N/C(=C/c1ccccc1)C(=O)N1CCCCC1,0,0,0,0,0,0
Brc1cccc(CNCCCN2CCOCC2)c1,23µM,?,0,0,0,0
CN(CC(=O)Nc1ccccc1Cl)C(=O)c1cccc(-n2cccc2)c1,0,?,-,0,0,0
CCCCNc1c(-c2ccc(SC(C)CC)c(OC)c2)nc2ccc(C)cn12 (configuration not stated),5.8µM,6.5µM,0,0,-93,0
CCN(C(=O)c1ccc(C(C)(C)C)cc1)c1nnc(Cn2nnc3ccccc32)s1,7.3µM,8.2µM,0,0,0,0
